For experiment [1], the target named is T1, Mitogen-activated protein kinase 12 (Homo sapiens) (UniProt P53778).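 Further: values are averaged p38gamma kinase inhibition readings, compounds tested at 1 µM.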
T1 sequence (whole entry): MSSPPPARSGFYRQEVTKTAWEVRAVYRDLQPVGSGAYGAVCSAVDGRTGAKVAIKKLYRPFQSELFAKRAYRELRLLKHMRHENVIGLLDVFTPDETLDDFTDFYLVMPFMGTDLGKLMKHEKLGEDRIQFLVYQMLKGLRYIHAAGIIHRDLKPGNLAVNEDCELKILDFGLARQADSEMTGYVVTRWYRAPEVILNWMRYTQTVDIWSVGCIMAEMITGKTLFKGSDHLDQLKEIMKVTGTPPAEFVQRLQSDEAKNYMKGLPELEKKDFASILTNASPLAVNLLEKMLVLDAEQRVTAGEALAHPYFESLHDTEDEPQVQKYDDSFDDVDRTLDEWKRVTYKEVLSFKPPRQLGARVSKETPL
The note with it: at 1 µM.

For experiment [2], the target named is SRSF protein kinase 1 (Homo sapiens) (UniProt Q96SB4). To be noted: at 0.1 µM.
The target is the same in experiment [3]. The note with it: at 1 µM.
Experiment [4] addresses Phosphatidylinositol 4,5-bisphosphate 3-kinase catalytic subunit alpha isoform (Homo sapiens) (UniProt P42336). To be noted: at 0.1 µM.
Experiment [5] has the same target. The note with it: at 1 µM.
Experiment [6] deals with T2, Phosphatidylinositol 4,5-bisphosphate 3-kinase catalytic subunit delta isoform (Homo sapiens) (UniProt O00329).
T2 sequence (whole entry): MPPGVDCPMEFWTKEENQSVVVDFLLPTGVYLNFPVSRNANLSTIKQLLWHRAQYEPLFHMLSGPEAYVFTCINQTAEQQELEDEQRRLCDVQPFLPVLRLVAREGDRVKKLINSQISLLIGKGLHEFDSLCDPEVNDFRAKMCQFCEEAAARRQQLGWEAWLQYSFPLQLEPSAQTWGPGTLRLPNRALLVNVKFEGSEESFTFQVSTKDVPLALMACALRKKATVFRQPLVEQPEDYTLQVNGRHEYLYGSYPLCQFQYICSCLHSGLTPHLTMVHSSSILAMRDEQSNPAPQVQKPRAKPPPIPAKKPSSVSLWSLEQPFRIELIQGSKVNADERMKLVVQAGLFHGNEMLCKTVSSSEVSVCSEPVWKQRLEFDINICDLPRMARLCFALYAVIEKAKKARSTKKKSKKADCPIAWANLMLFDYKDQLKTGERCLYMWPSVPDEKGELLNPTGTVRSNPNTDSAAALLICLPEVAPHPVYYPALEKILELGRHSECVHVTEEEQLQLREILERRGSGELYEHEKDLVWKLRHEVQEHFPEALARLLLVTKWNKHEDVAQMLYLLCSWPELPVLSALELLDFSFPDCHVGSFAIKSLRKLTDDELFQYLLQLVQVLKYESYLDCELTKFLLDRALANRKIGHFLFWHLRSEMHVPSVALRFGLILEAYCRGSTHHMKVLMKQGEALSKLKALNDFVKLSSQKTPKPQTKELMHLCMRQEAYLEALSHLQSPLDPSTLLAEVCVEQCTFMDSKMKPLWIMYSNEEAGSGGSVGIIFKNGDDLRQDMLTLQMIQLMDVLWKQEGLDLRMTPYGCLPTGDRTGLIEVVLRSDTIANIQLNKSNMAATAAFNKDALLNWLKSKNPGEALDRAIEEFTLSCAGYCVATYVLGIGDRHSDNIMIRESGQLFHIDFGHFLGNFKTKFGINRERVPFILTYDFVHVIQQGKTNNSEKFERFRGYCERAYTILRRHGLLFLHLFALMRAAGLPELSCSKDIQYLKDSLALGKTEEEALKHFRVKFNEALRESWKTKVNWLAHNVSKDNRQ
The note with it: at 0.1 µM.

In experiment [7] the target is T2, Phosphatidylinositol 4,5-bisphosphate 3-kinase catalytic subunit delta isoform (Homo sapiens). To be noted: at 1 µM.
Experiment [8] addresses Phosphatidylinositol 4-kinase beta (Homo sapiens) (UniProt Q9UBF8). To be noted: at 0.1 µM.
The target is the same in experiment [9]. The note with it: at 1 µM.
In experiment [10] the target is Sphingosine kinase 1 (Homo sapiens) (UniProt Q9NYA1). To be noted: at 0.1 µM.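 Further: mean percent inhibition of SPHK1 activity, measured within the GSK PKIS screening panel.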
Sphingosine kinase 1 (Homo sapiens), sequence (Q9NYA1 whole entry): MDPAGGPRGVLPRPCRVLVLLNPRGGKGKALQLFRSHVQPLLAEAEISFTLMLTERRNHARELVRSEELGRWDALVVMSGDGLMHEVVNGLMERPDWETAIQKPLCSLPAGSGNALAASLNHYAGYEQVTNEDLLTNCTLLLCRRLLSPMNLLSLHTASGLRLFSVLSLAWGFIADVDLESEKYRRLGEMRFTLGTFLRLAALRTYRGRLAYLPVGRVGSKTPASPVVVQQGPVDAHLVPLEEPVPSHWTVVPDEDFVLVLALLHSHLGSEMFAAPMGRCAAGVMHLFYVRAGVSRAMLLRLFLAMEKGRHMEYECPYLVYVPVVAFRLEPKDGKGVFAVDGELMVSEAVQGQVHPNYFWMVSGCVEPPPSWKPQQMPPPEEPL

SRSF protein kinase 1 (Homo sapiens), sequence (Q96SB4 whole entry): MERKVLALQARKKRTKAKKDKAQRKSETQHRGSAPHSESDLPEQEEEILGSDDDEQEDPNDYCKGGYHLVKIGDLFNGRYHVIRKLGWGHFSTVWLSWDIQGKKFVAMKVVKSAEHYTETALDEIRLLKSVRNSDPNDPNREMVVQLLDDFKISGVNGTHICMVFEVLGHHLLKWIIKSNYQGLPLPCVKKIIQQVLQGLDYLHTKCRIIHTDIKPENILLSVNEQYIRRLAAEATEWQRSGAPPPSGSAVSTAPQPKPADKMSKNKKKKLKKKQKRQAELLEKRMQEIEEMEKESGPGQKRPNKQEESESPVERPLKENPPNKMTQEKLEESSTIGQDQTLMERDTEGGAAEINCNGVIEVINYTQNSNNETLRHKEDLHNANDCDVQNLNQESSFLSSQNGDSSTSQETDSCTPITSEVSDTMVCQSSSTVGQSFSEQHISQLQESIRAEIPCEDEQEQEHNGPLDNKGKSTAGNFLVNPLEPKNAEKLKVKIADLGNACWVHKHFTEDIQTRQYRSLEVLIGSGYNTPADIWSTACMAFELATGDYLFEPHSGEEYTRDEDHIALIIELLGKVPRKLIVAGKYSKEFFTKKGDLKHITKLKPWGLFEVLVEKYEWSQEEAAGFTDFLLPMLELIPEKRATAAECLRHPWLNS
Phosphatidylinositol 4-kinase beta (Homo sapiens), sequence (Q9UBF8 2-816 limits assumed): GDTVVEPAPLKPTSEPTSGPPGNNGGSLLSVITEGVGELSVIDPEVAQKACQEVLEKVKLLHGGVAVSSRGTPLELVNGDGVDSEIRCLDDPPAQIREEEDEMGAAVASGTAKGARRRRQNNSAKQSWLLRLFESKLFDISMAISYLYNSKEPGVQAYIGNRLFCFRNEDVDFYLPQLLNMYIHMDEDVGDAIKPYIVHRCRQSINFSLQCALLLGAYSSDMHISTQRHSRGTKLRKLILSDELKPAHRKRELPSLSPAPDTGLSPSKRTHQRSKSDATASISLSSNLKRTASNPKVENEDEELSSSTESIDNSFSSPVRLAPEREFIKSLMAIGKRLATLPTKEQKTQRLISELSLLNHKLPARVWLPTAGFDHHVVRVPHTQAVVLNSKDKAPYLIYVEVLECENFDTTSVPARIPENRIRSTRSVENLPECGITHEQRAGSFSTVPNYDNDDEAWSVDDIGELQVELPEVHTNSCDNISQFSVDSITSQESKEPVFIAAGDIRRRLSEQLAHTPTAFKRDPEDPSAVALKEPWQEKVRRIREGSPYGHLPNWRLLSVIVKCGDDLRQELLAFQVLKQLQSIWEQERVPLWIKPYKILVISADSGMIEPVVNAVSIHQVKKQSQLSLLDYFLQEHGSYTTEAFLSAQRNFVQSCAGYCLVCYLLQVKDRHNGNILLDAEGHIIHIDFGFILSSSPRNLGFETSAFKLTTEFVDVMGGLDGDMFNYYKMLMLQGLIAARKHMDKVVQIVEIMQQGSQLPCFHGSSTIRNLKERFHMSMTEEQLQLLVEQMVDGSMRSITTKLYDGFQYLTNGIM
Phosphatidylinositol 4,5-bisphosphate 3-kinase catalytic subunit alpha isoform (Homo sapiens), sequence (P42336 whole entry, canonical isoform): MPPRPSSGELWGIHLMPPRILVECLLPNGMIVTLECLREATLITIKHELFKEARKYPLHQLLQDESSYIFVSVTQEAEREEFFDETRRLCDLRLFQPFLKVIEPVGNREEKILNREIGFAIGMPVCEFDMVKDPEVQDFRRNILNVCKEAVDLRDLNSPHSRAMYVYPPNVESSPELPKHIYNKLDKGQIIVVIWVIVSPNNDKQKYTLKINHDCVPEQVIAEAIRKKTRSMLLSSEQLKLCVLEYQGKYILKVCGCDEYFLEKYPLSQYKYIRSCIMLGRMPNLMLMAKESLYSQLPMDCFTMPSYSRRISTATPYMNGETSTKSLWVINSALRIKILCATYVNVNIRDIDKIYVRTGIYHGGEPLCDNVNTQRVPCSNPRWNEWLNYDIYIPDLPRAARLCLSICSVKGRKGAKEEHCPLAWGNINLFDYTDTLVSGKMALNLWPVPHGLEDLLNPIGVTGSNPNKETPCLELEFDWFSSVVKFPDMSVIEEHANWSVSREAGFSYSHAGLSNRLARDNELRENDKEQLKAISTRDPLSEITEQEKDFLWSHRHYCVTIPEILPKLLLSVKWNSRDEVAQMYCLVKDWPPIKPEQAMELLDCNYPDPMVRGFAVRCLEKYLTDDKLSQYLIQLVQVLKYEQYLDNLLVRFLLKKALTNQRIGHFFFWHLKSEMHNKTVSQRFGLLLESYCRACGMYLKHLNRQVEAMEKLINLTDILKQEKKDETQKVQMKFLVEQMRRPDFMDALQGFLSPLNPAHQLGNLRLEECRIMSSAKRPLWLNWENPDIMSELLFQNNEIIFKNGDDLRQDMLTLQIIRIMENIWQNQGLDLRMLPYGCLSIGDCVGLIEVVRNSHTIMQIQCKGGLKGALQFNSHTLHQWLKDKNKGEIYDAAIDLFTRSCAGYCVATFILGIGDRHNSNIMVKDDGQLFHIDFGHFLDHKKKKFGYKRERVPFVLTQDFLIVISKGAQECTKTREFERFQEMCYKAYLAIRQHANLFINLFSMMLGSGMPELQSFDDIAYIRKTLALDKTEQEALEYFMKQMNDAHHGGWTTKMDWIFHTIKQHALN

For `Fc1ccc(-c2ncn(CCCN3CCOCC3)c2-c2ccncc2)cc1`, the inhibition is 0.4% in experiment [1]; 0.27% in [2]; -5.35% in experiment [3]; -0.43% in [4]; 0.51% in experiment [5]; 1.59% in experiment [6]. Further, the inhibition is 2.95% in experiment [7], -1.68% in experiment [8], -0.65% in [9] and 1.13% in experiment [10].

With `CN(C)CCCNc1nccc(-c2c(-c3ccc(F)cc3)nn3cc(C(F)(F)F)ccc23)n1`, the inhibition in [1] is 5.27%; in experiment [2], -0.17%; in experiment [3] it was -0.01%; in [4], 0.79%; in experiment [5], 0.02%; in experiment [6] it was 2.6%. Further, the inhibition in experiment [7] was 2%; in experiment [8], -3.83%; in experiment [9] it was 11.1%; in experiment [10], 0%.

As for `Cc1ccc(C(=O)NC(C)C)cc1-c1ccc(C(=O)NCC2CC2)cc1`, the inhibition is -1.93% in [1]; 1.33% in experiment [2]; 30.8% in experiment [3]; -2.38% in [4]; -1.61% in experiment [5]; -1.08% in [6]. Moreover, the inhibition in experiment [7] was -1.45%; in [8], -3.91%; in [9] it was -3.13%; in experiment [10] it was -0.6%.

For the molecule `NC(=O)c1cc(-c2ccncc2)cc(-c2ccccc2)c1N`, the inhibition in [1] is 3.34%; in experiment [2] it was -1.6%; in experiment [3] it was -0.84%; in experiment [4], 4.53%; in [5] it was 6.5%; in [6] it was 3.68%. The inhibition was 5.3% in [7], 0.64% in experiment [8], 3.86% in [9] and -0.86% in [10].

For the molecule `COc1cc2ncn(-c3cc(OCc4ccccc4C(F)(F)F)c(C(C)=O)s3)c2cc1OC`, the inhibition in [1] is 2.91%; in experiment [2], -0.85%; in [3], -1.87%; in experiment [4], 1.72%; in experiment [5], 2.65%; in experiment [6], 1.03%. In addition, the inhibition in experiment [7] was 1.51%; in experiment [8], 1.58%; in experiment [9] it was -4.62%; in [10], -1.64%.

Regarding `COc1cc2ncn(-c3cc(OCCc4ccccc4)c(C(N)=O)s3)c2cc1OC`, the inhibition is 1.89% in [1]; -2.73% in experiment [2]; -4.19% in [3]; 2.08% in [4]; 3.83% in [5]; 2.55% in experiment [6]. The inhibition in [7] is 5.55%; in [8], -0.92%; in experiment [9], 3.17%; in [10], -0.54%.

On to `COc1cc2ncn(-c3cc(OCc4cccs4)c(C(N)=O)s3)c2cc1OC`, for which the inhibition is 1.93% in experiment [1]; 1.92% in experiment [2]; 7.84% in experiment [3]; 2.89% in [4]; 8.89% in experiment [5]; 2.03% in experiment [6]. Also, the inhibition in [7] was 12.9%; in [8] it was 4.6%; in experiment [9], -3.17%; in experiment [10], 0.03%.

Regarding `CN(C)CCOc1ccc(-c2cc(-c3ccc4c(c3)CCC4=NO)c(-c3ccncc3)o2)cc1`, the inhibition in experiment [1] was -0.32%; in experiment [2] it was -1.96%; in [3] it was -0.37%; in [4] it was -0.14%; in experiment [5] it was 1.74%; in experiment [6], 2.02%. In addition, the inhibition in experiment [7] was 6.39%; in experiment [8] it was 3.66%; in [9] it was 2.02%; in experiment [10], -0.35%.

For `CCN(CC)Cc1ccc(Nc2nccc(-c3cnn4ncccc34)n2)cc1`, the inhibition in experiment [1] was 6.9%; in [2] it was -2.98%; in experiment [3], -1.36%; in experiment [4] it was 3.82%; in experiment [5], 11.4%; in [6], 6.31%. The inhibition in [7] was 40.2%; in experiment [8], -2.34%; in experiment [9], 4.5%; in [10] it was 0.05%.

Take `COc1cccc(/C=N/Nc2ncnc3c2cnn3-c2cccc(OC)c2)c1`: the inhibition in experiment [1] is 4.21%; in experiment [2], -3.08%; in experiment [3], -2.5%; in experiment [4] it was 4.36%; in [5], 1.65%; in experiment [6], 0.9%. Moreover, the inhibition in [7] is 1.58%; in experiment [8], 3.72%; in [9] it was 2.27%; in experiment [10], 2.07%.

For the molecule `COc1ccc2ncn(-c3cc(O[C@H](C)c4ccccc4Cl)c(C(N)=O)s3)c2c1`, the inhibition in [1] is 4.09%; in experiment [2], -1.6%; in experiment [3], -1.38%; in experiment [4], 3.9%; in [5] it was 4.87%; in experiment [6] it was 1.95%. Moreover, the inhibition is 17.5% in experiment [7], 1.3% in [8], -2.87% in experiment [9] and 1.65% in [10].

As to `COc1cc(Nc2ncc3c(C)nc(-c4cccc(Oc5ccccc5)c4)n3n2)cc(OC)c1OC`, the inhibition in experiment [1] is 0.85%; in [2], -2.01%; in [3], -3.6%; in [4], 0.78%; in experiment [5], 1.96%; in experiment [6], 0.25%. The inhibition is 2.99% in [7], 2.58% in experiment [8], 2.46% in [9] and -1.6% in [10].

Consider `COc1cc(N2CCN(C(C)C)CC2)ccc1Nc1nc(Nc2ccc(F)cc2C(=O)NC[C@@H](O)CO)c2cc[nH]c2n1`, for which the inhibition in experiment [1] was 2.97%; in experiment [2], -0.39%; in experiment [3] it was 3.84%; in experiment [4] it was 4.55%; in experiment [5], 2.69%; in experiment [6] it was 1.37%. Also, the inhibition is 3.4% in experiment [7], -3.83% in experiment [8], -1.08% in experiment [9] and 1.31% in experiment [10].

In the case of `Fc1ccc(-c2c(-c3ccncc3)nc3n2CCS3)cc1`, the inhibition was 2.27% in experiment [1]; -0.47% in experiment [2]; -2.14% in [3]; 2.88% in experiment [4]; 4.64% in experiment [5]; 2.37% in experiment [6]. The inhibition in [7] was 3.22%; in experiment [8], -2.06%; in experiment [9] it was 1.12%; in experiment [10], 3.13%.

Take `NS(=O)(=O)c1ccc(N/N=C2\C(=O)Nc3ccc(-c4cnco4)cc32)cc1`: the inhibition in experiment [1] was 5.43%; in experiment [2], -1.9%; in experiment [3], -0.75%; in [4], 1.34%; in experiment [5], -0.11%; in [6] it was 0.72%. Further, the inhibition in [7] was -0.54%; in [8], 1.44%; in experiment [9], 2.18%; in [10], -0.25%.

`CNC(=O)c1cncc(/C=C/c2c(C)cccc2C)c1`: the inhibition in experiment [1] was -0.37%; in [2], 0.32%; in experiment [3], 0.21%; in [4] it was -1.85%; in experiment [5], -3.99%; in experiment [6], -1.64%. For the same molecule, the inhibition was -1.98% in experiment [7], 3.95% in [8], 0.59% in [9] and 0.03% in experiment [10].

With `Fc1ccc(-c2nc3n(c2-c2ccncc2)CCS3)cc1`, the inhibition in experiment [1] is 3.41%; in [2] it was -1.99%; in experiment [3], -4.38%; in experiment [4], 3.77%; in [5], 4.45%; in [6] it was 3.17%. In addition, the inhibition in experiment [7] was 4.9%; in experiment [8], -3.93%; in [9], 0.29%; in [10], -3.68%.
